# Assay results from the supplement of paper PMC8728848.
# The full list was thinned out, with the strongest signals kept by preference.
# B1: SSR1 (Sclerotium rolfsii), A0A0M3KL30 (protein)
# chain: TYKITVRVYQTNPDAFFHPVEKTVWKYANGGTWTITDDQHVLTMGGSGTSGTLRFHADNGESFTATFGVHNYKRWCDIVTNLAADETGMVINQQYYSQKNREEARERQLSNYQVKNAKGRNFQIVYTEAEGNDLHANLIIG
# How the values were obtained:
# Assay in all cases: glycan array binding signal (z-score within array); higher = stronger binding
# Details in all cases: glycan notation: IUPAC condensed, linker removed
# [1] = molecular target: GlcNAc(a1-4)Gal(b1-4)GlcNAc(b1-3)Gal(b1-4)GlcNAc(b1-3)Gal(b1-4)GlcNAc
# In short: (§1)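 The Consortium for Functional Glycomics database supplied 3228 glycan arrays, of which those lacking an available protein sequence were dropped. The binding signal, a within-array Z-score, was averaged across arrays of the same protein sequence and across linkers. Negative scores can be read as non-binding.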
# [2] = molecular target: GlcNAc(a1-4)Gal(b1-4)GlcNAc(b1-3)Gal(b1-4)[Fuc(a1-3)]GlcNAc(b1-3)Gal(b1-4)[Fuc(a1-3)]GlcNAc
# In short: as §1
# [3] = molecular target: GlcNAc(b1-2)Man(a1-3)[GlcNAc(b1-2)Man(a1-6)]Man(b1-4)GlcNAc(b1-4)GlcNAc
# In short: as §1
# [4] = molecular target: GlcNAc(b1-2)[GlcNAc(b1-4)]Man(a1-3)[GlcNAc(b1-2)Man(a1-6)]Man(b1-4)GlcNAc(b1-4)GlcNAc
# In short: as §1
# [5] = molecular target: GlcNAc(b1-2)[GlcNAc(b1-6)]Man(a1-6)[GlcNAc(b1-2)Man(a1-3)]Man(b1-4)GlcNAc(b1-4)GlcNAc
# In short: as §1
# [6] = molecular target: GlcNAc(b1-2)[GlcNAc(b1-6)]Man(a1-6)[GlcNAc(b1-2)Man(a1-3)]Man(b1-4)GlcNAc(b1-4)[Fuc(a1-6)]GlcNAc
# In short: as §1
# [7] = molecular target: GlcNAc(b1-3)Gal(b1-4)GlcNAc(b1-2)[GlcNAc(b1-3)Gal(b1-4)GlcNAc(b1-6)]Man(a1-6)[GlcNAc(b1-3)Gal(b1-4)GlcNAc(b1-2)Man(a1-3)]Man(b1-4)GlcNAc(b1-4)GlcNAc
# In short: as §1
# [8] = molecular target: GlcNAc(b1-3)Gal(b1-4)GlcNAc(b1-6)[GlcNAc(b1-3)]Gal(b1-4)GlcNAc
# In short: as §1
# [9] = molecular target: GlcNAc(b1-3)GalNAc
# In short: as §1
# [10] = molecular target: GlcNAc(b1-6)GalNAc
# In short: as §1
# [11] = molecular target: Man(a1-2)Man(a1-3)[Man(a1-2)Man(a1-6)]Man(a1-6)[Man(a1-2)Man(a1-2)Man(a1-3)]Man(b1-4)GlcNAc(b1-4)GlcNAc
# In short: as §1
# [12] = molecular target: Man(a1-2)Man(a1-6)[Man(a1-3)]Man(a1-6)[Man(a1-2)Man(a1-2)Man(a1-3)]Man
# In short: as §1
# [13] = molecular target: Neu5Ac(a2-3)Gal(b1-3)GalNAc(b1-4)Gal(b1-4)Glc
# In short: as §1
# [14] = molecular target: Neu5Ac(a2-3)Gal(b1-3)GlcNAc(b1-3)Gal(b1-4)GlcNAc
# In short: as §1
# [15] = molecular target: Neu5Ac(a2-3)Gal(b1-3)[Fuc(a1-4)]GlcNAc
# In short: as §1
# [16] = molecular target: Neu5Ac(a2-3)Gal(b1-4)GlcNAc(b1-2)Man
# In short: as §1
# [17] = molecular target: Neu5Ac(a2-3)Gal(b1-4)GlcNAc(b1-3)Gal(b1-4)GlcNAc(b1-3)GalNAc
# In short: as §1
# [18] = molecular target: Neu5Ac(a2-3)Gal(b1-4)GlcNAc(b1-3)Gal(b1-4)GlcNAc(b1-6)[Gal(b1-3)]GalNAc
# In short: as §1
# [19] = molecular target: Neu5Ac(a2-3)Gal(b1-4)GlcNAc(b1-6)GalNAc
# In short: as §1
# [20] = molecular target: Neu5Ac(a2-3)Gal(b1-4)[Fuc(a1-3)]GlcNAc(b1-2)Man
# In short: as §1
# [21] = molecular target: Neu5Ac(a2-3)Gal(b1-4)[Fuc(a1-3)]GlcNAc(b1-3)Gal
# In short: as §1
# [22] = molecular target: Neu5Ac(a2-3)Gal(b1-4)[Fuc(a1-3)]GlcNAc(b1-3)Gal(b1-4)GlcNAc
# In short: as §1
# [23] = molecular target: Neu5Ac(a2-3)Gal6S(b1-4)[Fuc(a1-3)]GlcNAc
# In short: as §1
# [24] = molecular target: Neu5Ac(a2-6)Gal(b1-4)GlcNAc(b1-2)Man(a1-3)Man(b1-4)GlcNAc(b1-4)GlcNAc
# In short: as §1
# [25] = molecular target: Neu5Ac(a2-6)Gal(b1-4)GlcNAc(b1-2)Man(a1-3)[Neu5Ac(a2-3)Gal(b1-4)GlcNAc(b1-2)Man(a1-6)]Man(b1-4)GlcNAc(b1-4)GlcNAc
# In short: as §1
# [26] = molecular target: Neu5Ac(a2-6)Gal(b1-4)GlcNAc(b1-3)[Neu5Ac(a2-6)Gal(b1-4)GlcNAc(b1-6)]GalNAc
# In short: as §1
# [27] = molecular target: Neu5Ac9Ac(a2-3)Gal(b1-4)GlcNAc
# In short: as §1
# [28] = molecular target: Neu5Gc(a2-3)Gal(b1-3)GlcNAc
# In short: as §1
# [29] = molecular target: Neu5Gc(a2-3)Gal(b1-4)Glc
# In short: as §1
binder,measurement,setting,value
B1,glycan array binding signal (z-score),[1],6.33
same,glycan array binding signal (z-score),[2],3.01
same,glycan array binding signal (z-score),[3],5.28
same,glycan array binding signal (z-score),[4],3.04
same,glycan array binding signal (z-score),[5],3.93
same,glycan array binding signal (z-score),[6],3.66
same,glycan array binding signal (z-score),[7],1.32
same,glycan array binding signal (z-score),[8],0.953
same,glycan array binding signal (z-score),[9],0.954
same,glycan array binding signal (z-score),[10],1.03
same,glycan array binding signal (z-score),[11],-0.548
same,glycan array binding signal (z-score),[12],-0.348
same,glycan array binding signal (z-score),[13],-0.271
same,glycan array binding signal (z-score),[14],-0.343
same,glycan array binding signal (z-score),[15],-0.341
same,glycan array binding signal (z-score),[16],-0.313
same,glycan array binding signal (z-score),[17],0.407
same,glycan array binding signal (z-score),[18],1.06
same,glycan array binding signal (z-score),[19],-0.334
same,glycan array binding signal (z-score),[20],-0.374
same,glycan array binding signal (z-score),[21],-0.342
same,glycan array binding signal (z-score),[22],-0.324
same,glycan array binding signal (z-score),[23],-0.349
same,glycan array binding signal (z-score),[24],-0.341
same,glycan array binding signal (z-score),[25],-0.339
same,glycan array binding signal (z-score),[26],-0.297
same,glycan array binding signal (z-score),[27],-0.27
same,glycan array binding signal (z-score),[28],-0.329
same,glycan array binding signal (z-score),[29],-0.278
